Screening results as filed in PubChem BioAssay.
NR2F2 inh: inhibitors of human COUP-TFII (NR2F2); P24468; HEK293T NGFI-A luciferase reporter, luminescence; inhibition, % at 8.6 µM; actives 0.7% (n = 370,000); AID 686940;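 active = inhibition above a per-plate cutoff, mean inhibition of test wells between control levels plus 3 SD, cut at about 38% in these data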;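 note: cells cotransfected with COUP-TFII expression vector driving the NGFI-A reporter; 0% = median of COUP-TF2 test wells and 100% = reporter-only cells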
Target sequence (P24468 whole entry, looked up): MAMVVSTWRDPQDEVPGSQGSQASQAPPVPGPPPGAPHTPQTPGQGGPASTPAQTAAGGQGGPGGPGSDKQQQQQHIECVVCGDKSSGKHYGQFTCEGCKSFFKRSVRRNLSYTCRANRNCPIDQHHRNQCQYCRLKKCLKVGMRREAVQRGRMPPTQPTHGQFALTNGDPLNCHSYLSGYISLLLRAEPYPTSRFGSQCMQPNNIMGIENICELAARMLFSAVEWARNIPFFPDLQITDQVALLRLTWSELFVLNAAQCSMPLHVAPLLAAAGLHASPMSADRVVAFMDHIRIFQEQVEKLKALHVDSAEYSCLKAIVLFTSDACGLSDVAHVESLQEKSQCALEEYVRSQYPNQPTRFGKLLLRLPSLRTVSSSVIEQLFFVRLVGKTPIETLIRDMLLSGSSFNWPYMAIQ
Gli-Sufu block: Gli-Sufu pathway antagonism. AID 588413. Sufu-KO-LIGHT fibroblasts, Gli luciferase reporter luminescence. inhibition, % at 5 µM. actives 0.74% (n = 340,000);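 active = inhibition above about 55%, limit read from the data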;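 note: 0% = DMSO-treated cells and 100% = wells with medium but no cells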
aDG glyco act: alpha-DG glycosylation activation. actives 0.22% (n = 360,000). Pro5-aDG cells, alpha-DG glycosylation AlphaScreen (IIH6); 0% Pro5, 100% B10-LARGE cell signal. activation, % at 10 µM. AID 624168;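 active = activation of at least 8% versus controls, or a plate z-score of at least 8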;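 note: Pro5 are CHO cells carrying HIG-tagged alpha-DG that lacks glycosylation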
GalR3 antag: human GalR3 antagonism; O60755; HEK293 GalR3-CNG cAMP membrane potential fluorescence; galR3 body fused to GalR1 C-terminus; inhibition, % at 3 µM; actives 0.44% (n = 360,000);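 active = inhibition above the screen-wide average plus 3 SD, cut at about 13% in these data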;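 note: forskolin and galanin both at EC90 stimulate the cells; cAMP rise reported by CNG channel membrane potential dye signal; 0% = forskolin plus galanin with DMSO and 100% = forskolin alone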
HIV Env fusion: HIV envelope-mediated fusion inhibition; inhibition, % at 12.3 µM; actives 1.1% (n = 360,000); HeLa-JRFL Env/CEM21 cell fusion, luciferase;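 active = mean replicate inhibition score of at least 50 and every replicate individually at or above 50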;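 note: 0% = plate neutral controls and 100% = maraviroc near 300 nM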
VP16 Luc counter: inhibits VP16 reporter, flagging COUP-TFII antagonist hits; HEK293 Gal4-VP16 luciferase reporter, luminescence; inhibition, % at 8.5 µM; shares compounds with NR2F2 inh; actives 25% (n = 2,500); in the data active = inhibition above about 13%
NR2F2 inh conf: confirmation of human COUP-TFII (NR2F2) inhibitors; HEK293 NGFI-A luciferase reporter, luminescence; inhibition, % at 8.5 µM; actives 45% (n = 2,500); AID 687008; shares compounds with NR2F2 inh;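 active = mean inhibition over three repeats above a set limit taken from the earlier primary screen, cut at about 38% in these data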;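 note: 100% = cells given the luciferase reporter alone without the COUP-TF2 vector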
* = called active by the depositor; [ ] = remark or other dose. Rows were chosen to be rich in hits. Some 2.1% of all compounds tested hit in one or more screens of this group.

How did COc1ccc(CCN(C)C(=O)c2cccc(S(=O)(=O)N3CCN(c4ccc(F)cc4)CC3)c2)cc1OC do in these assays?
NR2F2 inh: 59*; Gli-Sufu block: 32; aDG glyco act: 2; GalR3 antag: 1; VP16 Luc counter: 12; NR2F2 inh conf: 45*

What do the screens show for `O=C(/C=C\Nc1ccc2c(c1)OCO2)c1ccccn1`?
NR2F2 inh: 46*; Gli-Sufu block: -6; aDG glyco act: 0; GalR3 antag: 2; VP16 Luc counter: 31*; NR2F2 inh conf: 52*

Results for COc1cc(/C=N/NC(N)=S)ccc1OCC(=O)Nc1ccc(C)c(C)c1 ?
NR2F2 inh: 8; Gli-Sufu block: -7; aDG glyco act: 0; GalR3 antag: 5

Results for COCC(=O)Nc1ccc2c(c1)[C@@H]1C[C@@H](CC(=O)NCc3ccc(OC)cc3)O[C@H](CO)[C@@H]1O2 ?
HIV Env fusion: -2[16.7 µM]

What do the screens show for `CO[C@H]1CN(C)C(=O)c2cc(NC(C)=O)ccc2OC[C@@H](C)N(Cc2nccs2)C[C@@H]1C`?
HIV Env fusion: 3[16.7 µM]

How did Cc1csc(N2CCCC2c2nc3cc(Cl)c(N4CCCCC4)cc3n2CCOCCO)n1 (configuration not stated) do in these assays?
NR2F2 inh: 8; Gli-Sufu block: 9; aDG glyco act: 0; GalR3 antag: -5; HIV Env fusion: -1

How did CC(=O)C1CCC2C3CCC4=CC(=O)CCC4(C)C3C(O)CC12C (configuration not stated) do in these assays?
NR2F2 inh: 4; aDG glyco act: 0; GalR3 antag: -3; HIV Env fusion: -36

What do the screens show for `C[C@@H]1CCCCO[C@@H](CN(C)S(=O)(=O)c2cn(C)cn2)[C@H](C)CN([C@@H](C)CO)C(=O)c2cc(NC(=O)c3ccncc3)ccc2O1`?
HIV Env fusion: 13[16.7 µM]

What do the screens show for `Cc1ccc(Cc2c(-c3ccco3)nc3c4ccccc4ccn23)cc1`?
NR2F2 inh: 41*; aDG glyco act: 0; GalR3 antag: -3; HIV Env fusion: -479; VP16 Luc counter: -107; NR2F2 inh conf: 19

Results for Cc1ccc(C)c(N2CCN(C(=O)C34CC5CC(C3)CC(n3nnc(C)n3)(C5)C4)CC2)c1 ?
NR2F2 inh: 47*; Gli-Sufu block: 9; aDG glyco act: 0; GalR3 antag: 1; HIV Env fusion: 38; VP16 Luc counter: -3; NR2F2 inh conf: 22

How did COC(=O)c1ccc(S(=O)(=O)N2CCCN(Cc3cccc(Br)c3F)CC2)n1C do in these assays?
NR2F2 inh: 55*; Gli-Sufu block: 10; aDG glyco act: 0; GalR3 antag: 0; HIV Env fusion: 4; VP16 Luc counter: -5; NR2F2 inh conf: 11

How did CC1(Cc2ccccc2OC(F)(F)F)C(=O)Nc2ccc(S(=O)(=O)NC3CCCCC3)cc21 (configuration not stated) do in these assays?
NR2F2 inh: 13; aDG glyco act: 0; GalR3 antag: -5; HIV Env fusion: 55

What do the screens show for `O=C(CN1C(=O)c2ccccc2S1(=O)=O)c1ccc(Cl)cc1Cl`?
NR2F2 inh: 91*; Gli-Sufu block: 90*; aDG glyco act: 0; GalR3 antag: 2; HIV Env fusion: 62*; VP16 Luc counter: 70*; NR2F2 inh conf: 90*

What do the screens show for `O=C(C[C@H]1C=C[C@H](NC(=O)Nc2ccc(C(F)(F)F)cc2)[C@H](CO)O1)NCc1cc(F)cc(F)c1`?
HIV Env fusion: 5[16.7 µM]

How did Cc1ccc([N+](=O)[O-])cc1S(=O)(=O)N1CCC(C)CC1 do in these assays?
NR2F2 inh: -12; Gli-Sufu block: 0; aDG glyco act: 0; GalR3 antag: -3; HIV Env fusion: 13

How did COCC#Cc1ccc2c(c1)O[C@H](CN(C)C(=O)Nc1ccccc1F)[C@H](C)CN([C@@H](C)CO)S2(=O)=O do in these assays?
HIV Env fusion: -30[16.7 µM]

Results for Cc1ccc(-c2cc(=O)c3cc(F)ccc3[nH]2)cc1 ?
NR2F2 inh: -20; Gli-Sufu block: -3; aDG glyco act: 0; GalR3 antag: -2; HIV Env fusion: -14

How did CC(=O)c1cn(CC(=O)Nc2ccccc2C)c2ccccc12 do in these assays?
NR2F2 inh: 38*; Gli-Sufu block: 1; aDG glyco act: 2; GalR3 antag: -4; VP16 Luc counter: -5; NR2F2 inh conf: 25

Results for CC[C@H](C)Cc1cn([C@@H](CCCN=C(NC(=O)OC(C)(C)C)NC(=O)OC(C)(C)C)C(=O)NCCCCCCCCCCC(=O)N2CCN(C(=O)OC(C)(C)C)CC2)nn1 ?
Gli-Sufu block: 33; aDG glyco act: 1

How did C[C@@H]1CCCCO[C@@H](CN(C)Cc2ccccc2)[C@H](C)CN([C@@H](C)CO)C(=O)c2cc(NS(=O)(=O)c3cccs3)ccc2O1 do in these assays?
HIV Env fusion: -35[16.7 µM]

Results for N#C[C@@H]1[C@@H](c2ccc(-c3ccccc3F)cc2)[C@H](CO)N1C(=O)c1ccccn1 ?
HIV Env fusion: 14[16.7 µM]

Results for O=C(N[C@@H]1CCCc2c1cnn2-c1ccc(F)cc1F)c1ccccn1 ?
NR2F2 inh: 38*; VP16 Luc counter: -7; NR2F2 inh conf: 7

How did c1cc(-c2cnc3cccnn23)c2cccnc2c1 do in these assays?
NR2F2 inh: 46*; aDG glyco act: 0; GalR3 antag: -1; HIV Env fusion: inconclusive; VP16 Luc counter: 4; NR2F2 inh conf: 26

How did CCOc1cc(/C=C2\COc3ccccc3C2=O)cc(Br)c1OCC(=O)N(C)C do in these assays?
NR2F2 inh: 38*; Gli-Sufu block: 14; aDG glyco act: 0; GalR3 antag: -4; HIV Env fusion: -63; VP16 Luc counter: 4; NR2F2 inh conf: 28

Results for CC1(C(=O)Nc2cccc(C#N)c2)CCN1C(=O)Cc1ccc(-c2ccccc2)cc1 (configuration not stated) ?
NR2F2 inh: 52*; aDG glyco act: 3; GalR3 antag: -3; HIV Env fusion: 21; VP16 Luc counter: 1; NR2F2 inh conf: 28

Results for Cc1ccc(-n2ncc3c(NCc4cccnc4)ncnc32)c(C)c1 ?
NR2F2 inh: 41*; Gli-Sufu block: 27; aDG glyco act: 3; GalR3 antag: -3; HIV Env fusion: 58*; VP16 Luc counter: -12; NR2F2 inh conf: 24

What do the screens show for `O=C(COc1ccc(C(=O)c2ccc(F)cc2)cc1)Nc1cccc(S(=O)(=O)N2CCOCC2)c1`?
NR2F2 inh: 48*; Gli-Sufu block: 3; aDG glyco act: 0; GalR3 antag: -6; VP16 Luc counter: -8; NR2F2 inh conf: 33

What do the screens show for `NC(CCc1ccccc1)c1csc(NC(=O)NCCc2ccccc2)n1` (configuration not stated)?
NR2F2 inh: 8; aDG glyco act: 3; GalR3 antag: -10; HIV Env fusion: 21

Results for O=C(C[C@@H]1CC[C@@H]2[C@H](COC[C@H](O)CN2Cc2cccc(C(F)(F)F)c2)O1)NCCc1ccncc1 ?
HIV Env fusion: 11[16.7 µM]
